Assay outcomes (PubChem BioAssay)
TDP1 block = qHTS Assay for Inhibitors of Tyrosyl-DNA Phosphodiesterase (TDP1); recombinant TDP1, AlphaScreen DNA substrate cleavage; 350,000 tested, 0.28% active; Tyrosyl-DNA phosphodiesterase 1 (Homo sapiens), Q9NUW8; Potency, µM (top dose mostly 130 µM), for the others: top-dose activity change, negative = inhibition, hits mostly inhibitors; note: potency is the fitted concentration of half-maximal effect; nearly all actives have a fitted effect of over 40% in size
Target sequence (Q9NUW8 whole entry, looked up): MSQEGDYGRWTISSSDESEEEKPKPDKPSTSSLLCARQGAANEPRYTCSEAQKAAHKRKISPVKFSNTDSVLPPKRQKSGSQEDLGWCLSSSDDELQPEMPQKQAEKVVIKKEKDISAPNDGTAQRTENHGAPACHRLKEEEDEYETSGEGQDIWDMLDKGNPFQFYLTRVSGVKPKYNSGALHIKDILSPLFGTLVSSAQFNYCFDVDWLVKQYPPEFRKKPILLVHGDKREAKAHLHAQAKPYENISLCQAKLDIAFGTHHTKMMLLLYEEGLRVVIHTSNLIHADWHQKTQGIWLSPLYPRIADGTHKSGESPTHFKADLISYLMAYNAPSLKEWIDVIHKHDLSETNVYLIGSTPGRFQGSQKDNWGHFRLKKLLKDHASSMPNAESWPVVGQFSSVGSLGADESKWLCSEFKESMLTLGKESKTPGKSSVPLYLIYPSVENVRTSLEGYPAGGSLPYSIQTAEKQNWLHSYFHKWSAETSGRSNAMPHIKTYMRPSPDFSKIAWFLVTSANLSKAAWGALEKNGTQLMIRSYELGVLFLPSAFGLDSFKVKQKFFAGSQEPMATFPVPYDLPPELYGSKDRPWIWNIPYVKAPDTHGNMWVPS
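AlphaScreen read-out: signal falls as enzyme removes the 3' tyrosine-FITC from a 5'-biotinylated DNA oligo (15 nM, 5 min, RT). Enzyme was E. coli-made recombinant Tdp1 at 1 nM, exposed to compound for 15 min beforehand; beads 10 ug/ml, 10 min.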
Giardia killer = Small Molecules that selectively kill Giardia lamblia: qHTS; activity change, % at 7.66 µM, hits read low; 340,000 tested, 0.15% active; Giardia lamblia trophozoite viability; AID 540267, 2011; in the data active = activity change below about -80%; inconclusive = between about -30% and that limit;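 note: parasites exposed to compound for two days anaerobically before the ATP read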
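Luminescence from cellular ATP indicates surviving trophozoites (100 cells/well) following 48 hrs anaerobic compound treatment at 37 deg C; signal develops 15-30 min at room temperature.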
ELG1 DNA repair = qHTS screen for small molecules that inhibit ELG1-dependent DNA repair in human embryonic kidney (HEK293T) cells expressing luciferase-tagged ELG1; HEK293T ELG1-luciferase reporter, luminescence, 16 h; DNA damage induced by 5-fluorouridine; Potency, µM (series often up to 46.1 µM), for the others: at the top dose activity change, negative = inhibition, actives largely listed as inhibitors; 330,000 tested, 2.3% active; note: potency is the fitted concentration of half-maximal effect; nearly all actives have a fitted effect of over 55% in size
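Step one: seed 2,000 cells per well. Step two: pin-transfer compound or DMSO alongside 5-fluorouridine. Step three: incubate 16 hr, 37 °C, 5% CO2. Step four: add ONE-Glo, wait 30 min, read luminescence.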
IL1B secr inh = qHTS for Inhibitors of Inflammasome Signaling: IL-1-beta AlphaLISA Primary Screen | THP-1 LPS/ATP IL-1B secretion, AlphaLISA, 16 h; hits give low values | activity change, % at 57.5 µM | AID 743279, 2014 | 360,000 tested, 4.7% active; in the data active = activity change below about -50%; inconclusive = mostly about -30% to -49%
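Secreted IL-1B measured by AlphaLISA bead assay after 16 h compound exposure of THP-1 cells; compounds (final up to 57.5 uM) added 1 h before LPS (250 ng/mL) and ATP (1.25 mM) stimulation; lower signal means less secretion.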
DT40 TDP1 no CPT = qHTS for Inhibitors of human tyrosyl-DNA phosphodiesterase 1 (TDP1): qHTS in cells in absence of CPT. DT40 Tdp1-/- hTDP1 cells, no CPT, ATP luminescence, 48 h. Potency, µM (top dose mostly 46.2 µM), for inactives: at the top dose activity change, negative = growth inhibition, usual class: inhibitors. 420,000 tested, 15% active. AID 686978, 2013; note: potency is the fitted concentration of half-maximal effect; nearly all actives have a fitted effect of over 55% in size
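A cellular qHTS used chicken DT40 cells lacking endogenous Tdp1 but carrying stably transfected human TDP1. Compounds were applied without camptothecin, and cell growth kinetics were judged by ATP-dependent luminescence after ≥48 hr.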
TDP1 cell CPT = qHTS for Inhibitors of human tyrosyl-DNA phosphodiesterase 1 (TDP1): qHTS in cells in presence of CPT; 420,000 tested, 12% active; chicken DT40 Tdp1-/-;hTDP1 cells + 20 nM CPT, ATP luminescence, 48 h; Potency, µM (titrated, usually from 46.2 µM), inactives show at the top dose activity change, negative = growth inhibition, usual class: inhibitors; note: potency is the fitted concentration of half-maximal effect; nearly all actives have a fitted effect of over 55% in size
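Chicken DT40 Tdp1-/- cells complemented with human TDP1, 400 cells/well, exposed to compounds plus 20 nM camptothecin for at least 48 h at 37 C; viability read as ATP content by CellTiter-Glo luminescence.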
* marks the source's active call; other numbers are inactive results; ? = inconclusive; . = not tested or not shown; [ ] = dose if it differs, or a comment. Shown are actives, neighbours in structure and some others; about 19% of the full set was active somewhere. Unless noted, calls come from the whole dose curve; as a rule, active = well fitted curve in the direction sought with a large enough effect; inconclusive = small, poorly fitted or top-dose-only effect, or another doubt; inactive = no such curve, though single readings can be large; an effect the other way counts as inactive or inconclusive. % is set by controls: 0 for no effect and ±100 for the full control effect.

SMILES	TDP1 block	Giardia killer	ELG1 DNA repair	IL1B secr inh	DT40 TDP1 no CPT	TDP1 cell CPT
CCc1ccc(NC(=O)C(=O)NCCc2csc(-c3ccc(C(F)(F)F)cc3)n2)cc1	3%	.	.	.	?	-19%
CC(C)(C)c1ccc(C(=O)NC(=S)N2CCCCCC2)cc1	3%	4	1%	-6	13µM*	18µM*
COc1ccc(C(=O)Nc2ccc3ccccc3c2)c(OC)c1	0%	-6	?	-2	?	?
Cc1[nH]c2ccccc2c1C1(O)C(=O)N(Cc2ccccc2)c2ccc(Br)cc21 (stereo not given)	10%	.	.	.	4.6µM*	4.1µM*
Cc1ccccc1-n1c(SCc2csc(Nc3ccccc3)n2)nnc1-c1cccnc1	5%	10	?	-23	13µM*	12µM*
Cc1ccc(NC(=O)CSc2nc(N)c3c4c(sc3n2)CSC(C)(C)C4)cc1	6%	-12	?	-30	16µM*	23µM*
Cc1ccc(S(=O)(=O)N(CC(=O)NCC2CCCO2)Cc2ccc(F)cc2)cc1 (stereo not given)	-6%	?	0%	-2	-16%	-23%
O=C(CSc1nc2ccsc2c(=O)n1Cc1ccc(C(=O)O)cc1)NCc1ccco1	.	-4	6%	6	4%	-2%
Cc1cccc(CNC(=O)c2c3n(c(C)cc2=O)-c2ccccc2SC(c2sccc2C)C3)n1 (stereo not given)	.	.	.	.	-13%	-5%[9.04 µM]
Cn1c(=O)c2sccc2n2c(CCC(=O)NCc3ccc(Cl)cc3)nnc12	1%	.	.	.	?	?
CCc1nc2c(OCCOc3ccccc3)cccn2c1N(C)C(=O)c1ccc(C)cc1	.	.	.	0	?	?
CCCC(=O)Nc1ccccc1-c1nnn(CC(=O)Nc2ccc(OC)cc2)n1	6%	-20	-29%	7	21µM*	?
COc1ccc(-c2nc3cc(NC(=O)Cc4ccc(OC)c(OC)c4)ccc3o2)cc1	6%	-16	?	?	?	?
CCN(Cc1ccc(OC)c(F)c1)C(=O)C1CCCO1 (stereo not given)	3%	-4	16%	16	0%	2%
COc1ccc(S(=O)(=O)N2CCN(Cc3nc4ccc(C)cc4o3)CC2)cc1Cl	6%	.	.	.	?	18µM*
CCN1C(=O)[C@H]2[C@@H](c3ccc(-c4ccccc4)cc3)N[C@@](Cc3ccccc3)(C(=O)OC)[C@H]2C1=O	-7%	-9	-23%	-53*	18µM*	?
COc1ccc(-n2c(SCC(=O)Nc3ccc(NC(C)=O)cc3)nc3ccccc3c2=O)cc1	.	33	?	-3	-23%	13µM*
CC(=O)Oc1cc2c3c(c1)/C(=C1/SC(=S)NC1=O)C(=O)N3C(C)(C)C=C2C	15%	-18	7%	19	-24%	-11%
CCN1CCN(CCCNC(=O)c2ccc3c(c2)NC(=O)/C(=C\c2cccc(C)c2)S3)CC1	9%	27	-29%	-87*	?	16µM*
CCCn1c2ccccc2c2cnn(CC(=O)NCCCN(CC)c3ccccc3)c(=O)c21	10%	.	.	.	?	?
CC(C)C(=O)N1CCCC1(C)C(=O)Nc1ccc(F)cc1 (stereo not given)	.	.	.	-16	-6%	-7%
CCCC(=O)NC(=S)Nc1ccc(S(=O)(=O)N2CCc3ccccc32)cc1	.	-22	.	-23	21µM*	?
Cc1cccc(N2CCN(C(=O)CCC(=O)NNc3nc4ccccc4c4nc(C)nn34)CC2C)c1 (stereo not given)	7%	.	.	.	23µM*	18µM*
NNC(=O)c1cc2c(N3CCC(Cc4ccccc4)CC3)ncnc2s1	9%	-15	23µM*	32	23µM*	16µM*
C=C1CC[C@H](O)CC1=C/C=C1\CCC[C@]2(C)[C@@H]([C@H](C)CC[C@@H](O)C(C)(C)O)CC[C@@H]12	.	.	.	.	24µM*	?
SMILES	TDP1 block	Giardia killer	ELG1 DNA repair	IL1B secr inh	DT40 TDP1 no CPT	TDP1 cell CPT
CN(Cc1ccccc1)S(=O)(=O)c1ccc(NC(=S)NC(=O)C2CCCC2)cc1	2%	-6	16µM*	8	4.6µM*	5.2µM*
Cc1ccc(Nc2c(-c3ccco3)nc3ccc(C)cn23)cc1	3%	.	.	.	-23%	-17%
CCN1C(=O)/C(=C2/C=Cc3cc(C)ccc3N2CC)N(C)C1=S	7%	-4	-19%	?	21µM*	23µM*
Cc1oc(-c2ccc(Cl)cc2)nc1CN1CCC(C(=O)NCC2CCCO2)CC1 (stereo not given)	4%	25	-1%	?	-1%	-9%
O=C1NC(=Nc2ccccc2)S/C1=C\c1cccnc1	5%	3	17%	-11	-11%	-1%
Cc1ccc(NC(=O)CS(=O)CC(=O)Nc2cnc3ccccc3c2)cc1Cl (stereo not given)	4%[0.0935 µM]	-10	-9%	-4	?	-21%
CCOC(=O)C1(C)CCCN(C(=O)c2c(-c3ccccc3)noc2C)C1 (stereo not given)	.	.	.	18	?	13µM*
COc1ccc(CNC(=O)CN(Cc2ccco2)C(=O)CNS(=O)(=O)c2ccc(F)cc2)cc1	.	-12	9%	4	-17%	4%
COc1ccc(O)c(CN2CCC(n3nccc3NC(=O)c3ccccc3Cl)CC2)c1	8%	-3	3%	-14	?	?
COC(=O)C1CSC2c3ccccc3C(=O)N12 (stereo not given)	.	-28	.	-4	?	18µM*
